NCOA3 inh: SRC3 coactivator transcriptional activity inhibitors, primary screen, cell-based, luminescence | Nuclear receptor coactivator 3 (Homo sapiens), Q9Y6Q9 | 360,000 compounds, 0.17% hits | HEK293 GAL4-SRC3 luciferase reporter | AID 588352, 2011 | inhibition, % at 3.6 µM;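 active = inhibition above a per-campaign cutoff, the mean of all compounds plus 3 SD, cut at about 60% in these data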;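 also: 0% = DMSO-treated cells and 100% = gossypol-treated cells at 36 µM; higher means less SRC3-driven luciferase light from the GAL4 reporter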
SRC1 inh: SRC1 coactivator transcriptional activity inhibitors, primary screen, cell-based, luminescence | Nuclear receptor coactivator 1 (Homo sapiens), Q15788 | HEK293 GAL4-SRC1 luciferase reporter | inhibition, % at 3.6 µM | 360,000 compounds, 0.12% hits | AID 588354, 2011;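 active = inhibition above the campaign mean plus 3 SD, with each screening campaign given its own cutoff, cut at about 60% in these data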;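 also: 0% = DMSO treated cells and 100% = gossypol at 36 µM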
NR2F2 inh: NR2F2 transcriptional activity inhibitors, primary screen, cell-based, luciferase reporter, HEK293T, luminescence; 370,000 compounds, 0.7% hits; COUP transcription factor 2 (Homo sapiens), P24468; inhibition, % at 8.6 µM; AID 686940, 2013; HEK293T NGFI-A luciferase reporter;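 active = inhibition above a per-plate cutoff, mean inhibition of test wells between control levels plus 3 SD, cut at about 38% in these data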;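 also: cells cotransfected with COUP-TFII expression vector driving the NGFI-A reporter; 0% = median of COUP-TF2 test wells and 100% = reporter-only cells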
SRC2 inh: inhibition of GAL4-SRC2 driven luciferase reporter, primary screen, SRC2 inhibitor project, cell-based, luminescence; HEK293 GAL4-SRC2 luciferase reporter; Nuclear receptor coactivator 2 (Homo sapiens), Q15596; inhibition, % at 9 µM; AID 651957, 2012; 370,000 compounds, 0.17% hits;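 active = inhibition above the mean inhibition of all tested compounds plus 3 SD, set per campaign, cut at about 52% in these data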;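 also: 0% = DMSO treated cells and 100% = cells given Gossypol at 36 µM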
Gli-Sufu block: Gli-Sufu pathway antagonists, primary screen, luciferase luminescence, Sufu-KO-LIGHT cells, uHTS. Sufu-KO-LIGHT fibroblasts, Gli luciferase reporter luminescence. 340,000 compounds, 0.74% hits. inhibition, % at 5 µM;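 active = inhibition above about 55%, limit read from the data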;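 also: 0% = DMSO-treated cells and 100% = wells with medium but no cells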
LRH-1 inv ag: LRH-1 (NR5A2) inverse agonists, primary screen, cell-based, luminescence, HEK293T, StAR-luciferase reporter; Nuclear receptor subfamily 5 group A member 2 (Homo sapiens), O00482; LRH-1 transfected, 24 h; inhibition, % at 3.6 µM; 360,000 compounds, 0.13% hits; AID 602396, 2012;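 active = inhibition above the mean inhibition of all tested compounds plus 3 SD, cut at about 73% in these data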;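 also: 0% = DMSO wells and 100% = reporter-only cells lacking LRH-1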
Gli antag conf: Gli-SUFU pathway antagonists, confirmation, single concentration, luciferase luminescence, Sufu-KO-LIGHT cells; shares compounds with Gli-Sufu block; 2,500 compounds, 40% hits; inhibition, % at 5 µM; Gli luciferase reporter;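 active = mean inhibition at 5 µM reaching about 45%, limit read from the data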;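 also: plate controls were DMSO-treated cells for no effect and wells lacking cells for full effect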
SufuKO cytotox: cytotoxicity in Sufu-KO-LIGHT cells, confirmation, cytotoxicity control for Gli-SUFU antagonist project, cell-based, ATP luminescence, single concentration; shares compounds with Gli-Sufu block; cytotoxicity, % at 5 µM; 2,500 compounds, 32% hits;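 active = mean cytotoxicity at 5 µM above about 25%, limit read from the data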;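 also: cells exposed to compound overnight for roughly 16 to 18 hours; plate controls were DMSO wells with cells for no effect and medium without cells for full effect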
Wnt3a cs: Wnt3a reporter signal inhibition, confirmation, counter-screen for Gli-SUFU antagonist project, Wnt-LIGHT cells, luminescence, single concentration | shares compounds with Gli-Sufu block | Wnt3a-driven luciferase reporter | inhibition, % at 6.25 µM | 2,500 compounds, 20% hits | AID 651995, 2013;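 active = mean inhibition above about 25%, limit read from the data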
* = called active by the depositor; . = no result shown. Shown are actives, neighbours in structure and some others; about 1.3% of the full set was active somewhere.

SMILES	NCOA3 inh	SRC1 inh	NR2F2 inh	SRC2 inh	Gli-Sufu block	LRH-1 inv ag	Gli antag conf	SufuKO cytotox	Wnt3a cs
COc1cc(C2c3cc4c(cc3OC(NNC(N)=O)C2C)OCO4)cc(OC)c1OC (stereo not drawn)	10	-5	-67	-4	56*	28	55*	62*	8
CCOC(=O)/C=C1/N(C)c2ccccc2C1(C)C	12	16	2	9	-3	-6	.	.	.
CS(=O)(=O)Cc1ccc(C(=O)NCC2(N3CCCCC3)CCCCC2)cc1	10	-12	4	-14	52	-64	29	17	0
COc1ccc2ccccc2c1/C=N\NC(=O)c1cccnc1	6	2	-14	0	1	0	.	.	.
Cc1ccc2c(c1)NCC(C(=O)NC1CCCCC1)O2 (stereo not drawn)	3	0	.	.	52	-9	9	-4	-4
COC(=O)c1ccc2nc(-c3ccc(Cl)cc3)c(Cc3ccccc3)n2c1	.	.	-8	-3	.	.	.	.	.
CCc1c(-c2ccc(F)cc2)ncn1CCc1ccccc1OC	.	.	-9	-75	.	.	.	.	.
COc1ccc(-c2nn(-c3ccccc3)cc2/C=N/NC(=O)c2ccc(Br)o2)cc1	-41	-57	-8	-30	52	-71	63*	23	-28
CC(C)C[C@@H]1COc2cc(NCCCN3CCOCC3)ccc2S(=O)(=O)N1	.	.	-9	17	.	.	.	.	.
Cc1ccc(-c2csc(NC(=O)c3c(C)noc3C)n2)cc1C	-29	-22	-6	-35	-1	-49	.	.	.
CCCn1c(Sc2nc3c(c(=O)[nH]c(=O)n3C)n2CCC)nc2c1c(=O)[nH]c(=O)n2C	-8	-2	-3	2	99*	0	9	2	-4
CCOC(=O)c1ccc(NC(=O)Nc2ccc(OC)c(OC)c2)cc1	-6	19	-21	-15	61*	-9	24	8	-9
CC(C)OCCCNC(=O)c1ccc(CS(=O)(=O)c2cccc(C(F)(F)F)c2)o1	12	15	-5	8	54	6	19	19	-4
Cn1c(=O)c(=O)n(C)c2cc(S(=O)(=O)N3CCN(Cc4ccc5c(c4)OCO5)CC3)ccc21	.	.	-9	-7	.	.	.	.	.
C=CCCc1ccc(C#N)c(SCc2c(C(=O)OCC)c3cc(OC(C)=O)c(Br)cc3n2C)n1	-12	10	.	.	73*	-4	85*	43*	41*
COc1ccc(Cn2ccc3ccc(-c4ccc5ccn(Cc6ccccc6F)c5c4)cc32)cc1	.	.	10	-17	.	.	.	.	.
CC(=O)C1=C(C)N(CC(C)C)C(=S)NC1c1cccc(Cl)c1 (stereo not drawn)	.	.	19	15	.	.	.	.	.
Cc1ccc(-c2cc(NC(=O)Cc3c(C)[nH]c4ccccc34)ccc2Nc2cccnc2)cc1	.	.	-10	-3	.	.	.	.	.
NC(=S)NN=Cc1nccc2ccccc12	79*	79*	-41	4	65*	78*	.	.	.
O=C(CCCCCCC(=O)Nc1ccccc1)NO	-283	-493	-90	-343	84*	-50	88*	18	-234
Cc1ccc(NC(=O)CCC(=O)c2ccccc2)cc1	-6	-2	-9	-11	-1	27	.	.	.
CCC1=Nc2cc(C(=O)NCc3ccco3)ccc2Sc2ccccc21	-8	-10	8	-2	-4	11	.	.	.
CC(C)N(C(=S)Nc1cccc(S(=O)(=O)N(C)C)c1)c1ccccc1	27	-10	5	-9	55	7	12	1	-27
COCCNC(=S)NCc1ccc2[nH]c3c(c2c1)CCCC3	-101	-63	-28	-11	92*	-11	12	26*	-8
CCN1CCN(Cc2ccc(NC(=O)c3ccc(C)c(NC(=O)c4nccn4C)c3)cc2C(F)(F)F)CC1	-3	6	1	-2	43	2	.	.	.
SMILES	NCOA3 inh	SRC1 inh	NR2F2 inh	SRC2 inh	Gli-Sufu block	LRH-1 inv ag	Gli antag conf	SufuKO cytotox	Wnt3a cs
Cc1cccnc1NC(=O)c1ccc(Cl)c(S(=O)(=O)N2CCCCCC2)c1	9	-23	29	14	84*	-9	5	8	-13
COc1ccc(CN2CCc3ccccc3C2)c(OC)c1	4	-40	8	14	13	2	.	.	.
C=C(C(=O)c1ccccc1)C(C)CC(=O)c1ccccc1 (stereo not drawn)	32	1	-10	36	-9	-3	.	.	.
O=C(Nc1cc(C(F)(F)F)cc(C(F)(F)F)c1)Nc1cnn(-c2ccc([N+](=O)[O-])cc2)c1C(F)(F)F	9	-14	-12	-9	55*	4	74*	13	24
O=C(c1cccs1)N1C[C@H](O)[C@@H](n2cc(-c3ccc(F)cc3)nn2)C[C@@H]1c1ccccc1	-4	-8	4	14	.	0	.	.	.
O=C(CCNC(=O)C1CCN(S(=O)(=O)c2ccc(F)cc2)CC1)NCc1ccc(Cl)cc1	11	-4	9	27	61*	-28	13	11	-10
S=c1[nH]nc(-c2n[nH]c3c2CCC3)n1N=Cc1ccc(OCc2ccccc2)cc1	.	.	-36	-29	.	.	.	.	.
CCOC(=O)C(=CNc1cc(Cl)c(-c2ccco2)c(Cl)c1)C(=O)OCC	6	-12	16	20	60*	7	13	7	-12
CCN(CC)C(=O)CC[C@H]1CC[C@]2(CCCN(c3ccccc3)C2)O1	.	.	4	25	.	.	.	.	.
NNc1ccc2c(C(F)(F)F)cc(C(F)(F)F)nc2n1	5	3	17	-2	-17	7	.	.	.
O=C1N/C(=C\c2ccc(O)cc2)C(O)=C1C=NCc1ccccc1	26	16	-14	3	71*	28	47*	19	11
Nc1nc2c(ncn2[C@@H]2O[C@H](C(=O)NC3CCCCC3)[C@@H](O)[C@H]2O)c(=O)[nH]1	.	.	-4	15	.	.	.	.	.
O=C(NC1CCCc2ccccc21)c1cn2ccccc2n1 (stereo not drawn)	-12	-26	11	-27	1	-8	.	.	.
